Among all 2,300 compounds or so, about 1,200 (52%) were called active. No rule for the calls is given here. The set was probably picked from earlier hits. The list shows a part of the results. Results with a measured potency or affinity are listed apart.
Assay: mammalian cell cytotoxicity, dose response, cytotoxicity control for M. tuberculosis inhibitor project (AID 435019);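 also: lower values mean fewer viable cells so more cytotoxicity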
Conditions: cytotoxicity counter-screen; series mostly up to 40 µM

Row | SMILES | outcome
1 | CC1(C)CC(=O)c2cc(C(=O)NNc3ccccc3)c(=O)n(-c3ccccc3)c2C1 | inactive
2 | COc1ccc(NC(=O)CSc2nnc(-c3ccccn3)n2N)cc1Cl | inactive
3 | CSc1nn(-c2ccc(C(=O)OCC(=O)NC(=O)NC(C)C)cc2)c(=S)s1 | inactive
4 | COc1cc2c(cc1OC)CN(CCC(=O)c1ccc(Br)cc1)CC2 | inactive
5 | C#CCCc1cscc1/C=[N+](\[O-])c1ccc(C(=O)OCC)cc1 | inactive
6 | Cn1cnnc1SCc1ccc(-c2ccc(Br)cc2)o1 | inactive
7 | Cc1ccc(NC(=O)/C(Cl)=C\c2ccccc2)cc1 | inactive
8 | CCc1ccc(/C=C2/C(=O)N(C)C(=S)N2CC(=O)OC)s1 | inactive
9 | Oc1ccc(/C=N/n2c3ccccc3c3ccccc32)cc1 | inactive
10 | Cc1ccc(N2C(=O)C(F)(F)C2c2ccccc2)cc1 (stereo not given) | inactive
11 | COc1ccccc1N1CCN(/N=C/C(Cl)=C/c2ccccc2)CC1 | inactive
12 | OCCN(/C=N/c1nc(-c2ccc(Br)cc2)cs1)CCO | inactive
13 | CCOC(=O)c1cc2cc3ccccc3cc2oc1=O | inactive
14 | CCOC(=O)c1cnc(SC2CCc3ccccc3C2=O)nc1N (stereo not given) | inactive
15 | CC(Oc1cc2oc(=O)c3c(c2cc1Cl)CCCC3)C(=O)NCc1ccccn1 (stereo not given) | inactive
16 | CCOC(=O)C1CCN(c2cc3c(cc2NC(=O)c2ccccc2Cl)n(C)c(=O)n3C)CC1 | inactive
17 | CC1=NN(c2ccc(C)c(C)c2)C(=O)/C1=C\C=C\c1ccc([N+](=O)[O-])o1 | inactive
18 | CCN(CC(=O)NCc1cccs1)C(=O)c1ccc([N+](=O)[O-])o1 | inactive
19 | CC(C)=N/N=C1/NC(=O)C(Cc2ccccc2)S1 (stereo not given) | inactive
20 | Cc1cc(Nc2ccccc2)c2c([N+](=O)[O-])ccc(C)c2n1 | inactive
21 | Cc1ccc(N/N=C/C=C/c2ccco2)cc1 | inactive
22 | O=c1c2cc(-c3ccccc3)sc2ncn1/N=C/c1ccco1 | inactive

Row | SMILES | outcome
23 | CCOC(=O)c1nc2sc3c(c2c(=O)[nH]1)CCC(C)C3 (stereo not given) | inactive
24 | CCOC(=O)CCCNC(=O)COC(=O)c1cc(Br)c(Br)s1 | inactive
25 | CCOC(=O)CSc1nnc(SCCN2C(=O)c3ccccc3C2=O)s1 | inactive
26 | CCOC(=O)CSc1nn(-c2ccccc2)c(=S)s1 | inactive
27 | Cc1ccc2c(c1)C1C[N+](C)(CC(=O)c3ccc(Cl)cc3Cl)CCC1N2C(=O)c1ccc(F)cc1 (stereo not given) | inactive
28 | COC(=O)COc1ccc(-c2ccccc2)cc1C=O | inactive
29 | CCCCCCCCSc1nnc(CSc2nc3nc(C)cc(C)n3n2)o1 | inactive
30 | Cc1cc(C)c2cc(C(=O)Nc3ccc(C)c(F)c3)[nH]c2c1 | inactive
31 | COC(=O)c1ccc(N/C(C)=C/C(=O)c2ccc(C)o2)cc1 | inactive
32 | Cc1ccccc1NC(=O)Cc1nc(COC(=O)/C=C/c2ccccc2)cs1 | inactive
33 | COC(=O)c1cc(/C=C/c2ccccc2)on1 | inactive
34 | N#Cc1c(SCC(N)=O)nsc1SCc1ccccc1Cl | inactive
35 | O=C(CN1CCN(c2nc(-c3ccc(F)cc3)cs2)CC1)NCc1ccc2c(c1)OCO2 | inactive
36 | CCCCOc1ccc(-c2nnn(C(C)C(=O)OCC)n2)cc1 (stereo not given) | inactive
37 | Cc1cccc(N2CCN(CC(=O)Nc3nccs3)CC2)c1C | inactive
38 | CC1CCc2c(C(=O)Nc3nccs3)csc2C1 (stereo not given) | inactive
39 | Nc1ccc2cc(Br)ccc2c1 | inactive
40 | COC(=O)c1ccc(N/N=C/c2cc([N+](=O)[O-])cc(OC)c2O)cc1 | inactive
41 | COC(=O)Cc1ccc(NC(=O)c2ccc(Br)o2)cc1 | inactive
42 | CC1CCN(C(=O)c2ccc(-c3ccccc3Cl)o2)CC1 | inactive
43 | CCOC(=O)CSCC(=O)N1CCC(Cc2ccccc2)CC1 | inactive
44 | COc1ccc(OC(=O)c2cc3cc(Cl)ccc3oc2=O)cc1 | inactive

Row | SMILES | outcome
45 | Cc1cccc(OCC(=O)NNC(=O)c2cc3ccccc3oc2=O)c1 | inactive
46 | Cn1c(SCc2ccccc2)nc(N)c(N=O)c1=O | inactive
47 | CCOc1ccc(N=CNc2ccc(OCC)cc2)cc1 | inactive
48 | CCOc1ccc(NC(=O)CSc2cn[nH]n2)cc1 | inactive
49 | Cc1ccc(C(=O)N/N=C/C=C/c2ccccc2)cc1 | inactive
50 | COc1ccc(OCCCC(=O)OC(C)C(=O)Nc2ccccc2[N+](=O)[O-])cc1 (stereo not given) | inactive
51 | CCOC(=O)COn1c2c(c3c4no[n+]([O-])c4ccc31)CCCC2 | inactive
52 | Cc1cc(=O)n2[nH]c(Nc3cccc(Cl)c3)nc2n1 | inactive
53 | Cc1cc(O)c(/C=N/Nc2cccc(Cl)c2)c(=O)o1 | inactive
54 | COc1ccc(N2C(=O)C(Cl)=C(Nc3ccccc3O)C2=O)cc1 | inactive
55 | Nc1cnc(-c2ccccc2)nc1Cl | inactive
56 | COc1ccc2[nH]c(=O)c(CNc3cccc(C)c3)cc2c1 | inactive
57 | c1nc2n(n1)C1=C(CCCC1)C1(CCCCC1)N2 | inactive
58 | O=c1oc(-c2ccccc2[N+](=O)[O-])nc2ccccc12 | inactive
59 | CCOC(=O)c1ccc(NC(=S)NCCc2ccc(F)cc2)cc1 | inactive
60 | O=C(CCSc1ccc(Cl)cc1)NC12CC3CC(CC(C3)C1)C2 | inactive
61 | Cc1ccc(CN2C3CCCC2CC(NC(=S)NCc2ccccc2)C3)cc1 (stereo not given) | inactive
62 | O=C(Oc1ccccc1)c1ccccc1OS(=O)(=O)c1ccccc1 | inactive
63 | Cc1cc(N2CCN(C(=O)Nc3ccccc3C#N)CC2)c2ccccc2n1 | inactive
64 | COc1cc(/C=C2\C(=O)N(c3ccc(S(N)(=O)=O)cc3)N=C2C)ccc1OC(=O)c1ccco1 | inactive
65 | CSc1nsc(SCC(=O)Nc2ccc(F)cc2F)n1 | inactive
66 | CC(OC(=O)c1cnc2ccccc2n1)c1ccccc1Cl (stereo not given) | inactive

Row | SMILES | outcome
67 | Cc1nc(N2CCN(c3ccccn3)CC2)c2c(C)c(C(=O)N3CCN(c4ccc(F)cc4)CC3)sc2n1 | inactive
68 | CCOc1ccc(-n2c(O)c(/C=N/Nc3nnc(C)c(=O)[nH]3)c3ccccc3c2=O)cc1 | inactive
69 | CCOc1ccc(NC(C)c2cc(Cl)ccc2O)cc1 (stereo not given) | inactive
70 | CCc1ccc(Nc2n[n+](C)c(-c3ccncc3)s2)cc1 | inactive
71 | Cc1ccc(C(=O)Nc2ccc3c4c(cccc24)CC3)cc1[N+](=O)[O-] | inactive
72 | Cc1nc2ccc(NC(=O)c3ccc([N+](=O)[O-])cc3[N+](=O)[O-])cc2s1 | inactive
73 | O=C1c2ccccc2CC1Sc1nnc(-c2ccncc2)o1 (stereo not given) | inactive
74 | CC(C)NCC(O)c1ccc(O)c(O)c1 (stereo not given) | inactive
75 | CSc1ccccc1C(=O)NC1CCSc2ccccc21 (stereo not given) | inactive
76 | Cc1ccc(C)c(N/C(N)=N/c2nc(C)cc(C)n2)c1 | inactive
77 | CON(C)c1nc(C2CCCCC2)c2cc(C)ccc2n1 | inactive
78 | C/C=C(\C)C(=O)Nc1cccc(C2=NOC3(C2)C[C@H](C(N)=O)N(C(=O)c2cc([N+](=O)[O-])cc([N+](=O)[O-])c2)C3)c1 (stereo not given in full) | inactive
79 | CC(C)CCNC(=O)C(c1ccc(O)cc1)N(C(=O)C1COc2ccccc2O1)c1cccc(O)c1 (stereo not given) | inactive
80 | CCOC(=O)COc1ccc(/C=C2\NC(=S)N(CC)C2=O)cc1 | inactive
81 | Cc1cc2c(ccc3c2no[n+]3[O-])nn1 | inactive
82 | O=C(c1ccc(-c2cccc(C(F)(F)F)c2)o1)N1CCN(c2ccccc2O)CC1 | inactive
83 | COC(=O)C(C)Oc1ccc2c(c1)O/C(=C\c1ccco1)C2=O (stereo not given) | inactive
84 | CCOC(=O)C(C)Oc1ccc(OCc2ccccc2)cc1 (stereo not given) | inactive
85 | Cn1ccnc1-c1nnn(-c2ccc(Cl)c(Cl)c2)n1 | inactive
86 | CC12CCC(=O)N1C(C(=O)Nc1ccc(SC(F)F)cc1)CS2 (stereo not given) | inactive
87 | CCn1cnc2sc(C(=O)Oc3ccc(Br)cc3)c(C)c2c1=O | inactive
88 | COc1ccc(NC(=O)CN(C)C(=O)c2n[nH]c3ccccc23)cc1 | inactive

Row | SMILES | outcome
89 | COc1ccccc1C1CC(c2ccc(Cl)cc2)Nc2ncnn21 (stereo not given) | inactive
90 | CCN(CC)S(=O)(=O)c1cc(C(=O)Oc2cccc(-c3cnc4ccccc4n3)c2)ccc1Br | inactive
91 | Cc1ccc(-c2ccc(C3C(C#N)=C(N)Oc4n[nH]c(C)c43)o2)cc1 (stereo not given) | inactive
92 | CCc1nnc(N/N=C/c2cc(C)c(C)cc2C)n1N | inactive
93 | COc1ccc(-c2nnn(CC(=O)OC3CCCCC3)n2)cc1OC | inactive
94 | CO[C@@H]1[C@@H](OC(N)=O)[C@@H](O)C(Oc2ccc3c(O)c(NC(=O)c4ccc(O)c(CC=C(C)C)c4)c(=O)oc3c2C)OC1(C)C (stereo not given in full) | inactive
95 | O=C(COC(=O)C1=COCCO1)NCc1ccc(Cl)cc1 | inactive
96 | O=Cc1ccc2noc(-c3ccc(Cl)cc3)c2c1 | inactive
97 | O=S1(=O)CCC(N=Cc2ccc(-c3ccc(Cl)cc3)o2)C1 (stereo not given) | inactive
98 | Cc1ccc2cc(C)c(N3CCN(c4ccccn4)CC3)nc2c1 | inactive
99 | Cc1cc(C)c2c(CN3CCN(Cc4ccccc4)CC3)cc(=O)oc2c1C | inactive
100 | Cc1ccc2[nH]c3c(c2c1)CN(C(=O)CN1CCN(c2ccccn2)CC1)CC3 | inactive
101 | C#CCOCCOCCOCCNc1nc(N2CCN(C(=O)C(Cc3ccc(O)cc3)n3cc(C(N)CC(C)C)nn3)CC2)nc(N2CCN(C(=O)C(Cc3cc4ccccc4[nH]3)n3cc(C(N)Cc4ccc(O)cc4)nn3)CC2)n1 (stereo not given) | inactive
102 | CC1(C)CN(c2ccccc2)N(C(=O)c2ccc(C#N)cc2)C1=O | inactive
103 | CCOc1ccc(-n2cc(-c3ccccc3)c3c(=O)[nH]cnc32)cc1 | inactive
104 | CCOc1ccc(N2CC(=O)Nc3ccccc3NCC2=O)cc1 | inactive
105 | Cc1ccccc1-c1nc2cc(N)ccc2o1 | inactive
106 | O=C([O-])c1ccccc1-[n+]1c(-c2ccccc2)cc(-c2ccccc2)cc1-c1ccccc1 | inactive
107 | Cc1nc(-c2ccc(Cl)cc2)sc1C1(C)CC(c2ccc(C#N)cc2)=NO1 (stereo not given) | inactive
108 | CCOc1cc(C(=O)OCc2ccc(C(=O)OC)o2)cc(Br)c1OC | inactive
109 | Cc1ccc(-c2ccnc(=S)[nH]2)cc1 | inactive
110 | CC12CN3CCN(CC(C3)/C1=N\NC(=O)Nc1cccc(Cl)c1)C2 | inactive

Reference: PubChem BioAssay AID435019 (Southern Research Specialized Biocontainment Screening …, 2010)
